From PubChem BioAssay (EPA / NIEHS) come the findings set out here.

The structures appear in SMILES notation. Results filed as inconclusive are left out. Activity calls are given as the source filed them. Rule for the calls, unless noted: active = hit-call score of the fitted dose curve at least 0.9, where 1 is the maximum; inactive = score below 0.9.

For assay [1], the target named is Retinoic acid receptor RXR-alpha (Homo sapiens) (UniProt P19793). Description: OT_NURR1_NURR1RXRa_1440: Odyssey Thera (OT) 24-hour HEK293T Protein Complementation Assay for Nurr1/retinoid X receptor (RXR) (AID 2283386; active = hit-call score of the fitted dose curve at least 0.9, where 1 is the maximum). In outline: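 Fluorescence PCA read-out; HEK293T; 24 h post-dose; bait/prey fused to reporter fragments; gain-of-signal fit vs DMSO negative control.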

Read-out in assay [2]: Tumor necrosis factor receptor superfamily member 6 (Homo sapiens) (UniProt P25445)
Description: LTEA_HepaRG_FAS: Life Technologies and Expression Analysis (LTEA) Assay for Fas cell surface death receptor (FAS) using HepaRG (AID 2283447). To be noted: mRNA level, 48 h; actives raise or lower the signal. In outline: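 FAS transcript level was measured by TaqMan qRT-PCR against three housekeeping genes after 48 h chemical exposure. Cells were HepaRG, 0.5% DMSO vehicle, with a top concentration of 100 uM and half-log dilutions over eight points, in duplicate.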

Read-out in assay [3]: Fatty acid synthase (Homo sapiens) (UniProt P49327)
Kind of assay: LTEA_HepaRG_FASN: Life Technologies and Expression Analysis (LTEA) Assay for Fatty Acid Synthase (FASN) using HepaRG (AID 2283448).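 For AC50: differentiated human HepaRG liver cells in serum-free induction medium.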 To be noted: mRNA level, 48 h; actives raise or lower the signal. In outline: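 HepaRG, 48 h exposure, 8-pt half-log series top 100 uM, 0.5% DMSO vehicle, duplicates. Readout: FASN transcript by Fluidigm qRT-PCR; housekeeping-normalized; bidirectional curve fit vs DMSO baseline.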

Read-out in assay [4]: Cyclin D2 (CCND2), CCND2 (gene 894)
Kind of assay: LTEA_HepaRG_CCND2: Life Technologies and Expression Analysis (LTEA) Assay for Cyclin D2 (CCND2) using HepaRG (AID 2283449). The conditions noted are these: mRNA level, 48 h; actives raise or lower the signal. The method, boiled down:
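CCND2 transcript levels, quantified by qRT-PCR and normalised to three housekeeping genes, were fitted bidirectionally against 0.5% DMSO. HepaRG cultures were dosed 48 h in duplicate with an 8-point half-log series up to 100 uM.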

Read-out in assay [5]: Cyclin Dependent Kinase Inhibitor 1A (CDKN1A), CDKN1A (gene 1026)
Description: LTEA_HepaRG_CDKN1A: Life Technologies and Expression Analysis (LTEA) Assay for Cyclin Dependent Kinase Inhibitor 1A (CDKN1A) using HepaRG (AID 2283450). To be noted: mRNA level, 48 h; actives raise or lower the signal. The method, boiled down:
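Read-out is CDKN1A mRNA by TaqMan qRT-PCR, normalized to three housekeeping genes and fitted in both directions against the DMSO baseline. Human HepaRG cells were treated 48 h with test chemicals up to 100 uM in half-log steps, 0.5% DMSO.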

Read-out in assay [6]: Cyclin D1 (CCND1), CCND1 (gene 595)
Description: LTEA_HepaRG_CCND1: Life Technologies and Expression Analysis (LTEA) Assay for Cyclin D1 (CCND1) using HepaRG (AID 2283451). The conditions noted are these: mRNA level, 48 h; actives raise or lower the signal. The method, boiled down: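 HepaRG plated 48 h, medium switched to serum-free induction medium, chemicals added in duplicate (top 100 uM, half-log steps, 0.5% DMSO) for 48 h, cells lysed, RNA measured by TaqMan qRT-PCR.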

Read-out in assay [7]: catalase (CAT), CAT (gene 847)
Description: LTEA_HepaRG_CAT: Life Technologies and Expression Analysis (LTEA) Assay for catalase (CAT) using HepaRG (AID 2283452). To be noted: mRNA level, 48 h; actives raise or lower the signal. The method, boiled down:
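Expression of CAT was quantified by TaqMan qRT-PCR with ACTB/GAPDH/POLR2A normalization after 48 h chemical exposure of HepaRG. Eight-point half-log series, top 100 uM, in 0.5% DMSO; gain or loss fitted against vehicle.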

Read-out in assay [8]: flavin-containing dimethylaniline monooxygenases 3 (FMO3), FMO3 (gene 2328)
Kind of assay: LTEA_HepaRG_FMO3: Life Technologies and Expression Analysis (LTEA) Assay for flavin-containing dimethylaniline monooxygenases 3 (FMO3) using HepaRG (AID 2283453). The conditions noted are these: mRNA level, 48 h; actives raise or lower the signal. The method, boiled down: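 Eight-point concentration-response in serum-free HepaRG cultures (top 100 uM, 0.5% DMSO, 48 h). Read-out: FMO3 mRNA level normalized to three endogenous control genes, fitted bidirectionally versus vehicle.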

Read-out in assay [9]: Cytochrome P450 (CYP1A1), CYP1A1 (gene 1543)
Kind of assay: LTEA_HepaRG_CYP1A1: Life Technologies and Expression Analysis (LTEA) Assay for Cytochrome P450 (CYP1A1) using HepaRG (AID 2283454). The conditions noted are these: mRNA level, 48 h; actives raise or lower the signal. In outline:
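HepaRG, 48 h post-plating switched to serum-free induction medium; 8-pt conc-response (top 100 uM, half-log, 0.5% DMSO), duplicates, 48 h. Lysis in RLT, TaqMan qRT-PCR for CYP1A1; gain or loss vs DMSO.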

Read-out in assay [10]: CFLAR gene, CFLAR (gene 8837)
Kind of assay: LTEA_HepaRG_CFLAR: Life Technologies and Expression Analysis (LTEA) Assay for CFLAR gene using HepaRG (AID 2283455). To be noted: mRNA level, 48 h; actives raise or lower the signal. The method, boiled down: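 Transcript level by qRT-PCR (normalized to ACTB, GAPDH and POLR2A) after 48 h chemical exposure of HepaRG cells, top concentration 100 uM with half-log steps, 0.5% DMSO vehicle, duplicates; fitted bidirectionally against DMSO baseline.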

The target in assay [11] is Peroxisome proliferator-activated receptor gamma (Homo sapiens) (UniProt P37231). Description: OT_PPARg_PPARgSRC1_0480: Odyssey Thera (OT) 8-hour Protein-Complementation Assay for Peroxisome Proliferator-activated Receptor Gamma / SRC-1 Co-activator (AID 2283387; active = hit-call score of the fitted dose curve at least 0.9, where 1 is the maximum;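 note: nuclear to cytoplasmic split Venus YFP fluorescence ratio reporting PPARg SRC-1 interaction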). In outline:
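Protein-fragment complementation in HEK293T: Venus YFP halves (residues 1-158, 159-239, mutated to IFP1/IFP2) fused to PPARg/SRC-1. 8 h exposure; N/C ratio at 488 nm; DMSO negative control.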

Assay [12] shares this target. Description: OT_PPARg_PPARgSRC1_1440: Odyssey Thera (OT) 24-hour Protein-Complementation Assay for Peroxisome Proliferator-activated Receptor Gamma/ SRC-1 Co-activator (AID 2283388; active = hit-call score of the fitted dose curve at least 0.9, where 1 is the maximum;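 note: nuclear to cytoplasmic ratio of reconstituted Venus YFP fluorescence in fixed imaged cells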). In outline: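 Protein-fragment complementation between PPARg and coactivator SRC-1 was measured by fluorescence imaging in transiently transfected HEK293T cells after 24 h treatment. Signal was quantified as N/C ratio in the 488 nm channel, with DMSO as negative control.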

A short description of assay [13]: CEETOX_H295R_11DCORT: CeeTox H295R High-throughput Steroidogenesis Assay for 11-Deoxycortisol (11DCORT) (AID 2283432).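 For AC50: 11-deoxycortisol secreted into the medium measured by LC-MS/MS.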 To be noted: actives raise or lower the signal. In outline:
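Adrenal carcinoma line H295R, run per OECD 456 with minor changes, was forskolin-stimulated (10 uM, 48 h) before a 48 h chemical exposure at 0.1% DMSO. Secreted 11-deoxycortisol was quantified by HPLC-MS/MS.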

Assay [14] in a line: CEETOX_H295R_OHPREG: CeeTox H295R High-throughput Steroidogenesis Assay for OH-Pregnenolone (OHPREG) (AID 2283434). To be noted: actives raise or lower the signal. The method, boiled down: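 Secreted 17alpha-hydroxypregnenolone measured by HPLC-MS/MS after liquid-liquid extraction. Human adrenal H295R cells received 48 h forskolin (10 uM) stimulation before 48 h chemical exposure at 0.1% final DMSO; MTT viability in same wells; bidirectional fit against DMSO.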

Assay [15] can be described thus: CEETOX_H295R_ANDR: CeeTox H295R High-throughput Steroidogenesis Assay for Androstenedione (ANDR) (AID 2283436). To be noted: actives raise or lower the signal. In outline: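 Medium from 48 h chemical-treated H295R adrenal cells was extracted with MTBE and androstenedione measured by LC-MS/MS. Activity was fit in both directions relative to DMSO. Cytotoxic concentrations were re-tested after dilution until MTT viability reached ≥70%.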

A short description of assay [16]: CEETOX_H295R_CORTIC: CeeTox H295R High-throughput Steroidogenesis Assay for Corticosterone (CORTIC) (AID 2283437). To be noted: actives raise or lower the signal. The method, boiled down:
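Medium corticosterone was quantified by tandem mass spectrometry following 48 hours of chemical exposure (0.1% DMSO) in human H295R cells previously stimulated 48 hours with 10 uM forskolin. Viability checked by MTT; chemicals diluted and retested when viability fell below 70%.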

Assay [17] can be described thus: CEETOX_H295R_CORTISOL: CeeTox H295R High-throughput Steroidogenesis Assay for Cortisol (AID 2283438).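 Note: cortisol secreted into medium quantified by LC-MS/MS.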 To be noted: actives raise or lower the signal. The method, boiled down: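 Read-out: cortisol in culture medium by reverse-phase C18 HPLC with ESI-positive tandem MS, after MTBE liquid-liquid extraction. Cells: human adrenal H295R, forskolin-primed (10 uM, 48 h) before 48 h chemical exposure in 0.1% DMSO.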

Assay [18] can be described thus: CEETOX_H295R_DOC: CeeTox H295R High-throughput Steroidogenesis Assay for DOC (AID 2283439). To be noted: actives raise or lower the signal. In outline:
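Human adrenocortical H295R cells, passages up to 10, received 10 uM forskolin for 48 h before chemical addition. After another 48 h exposure in 0.1% DMSO, secreted DOC was measured by LC-MS/MS, with gain or loss fitted against DMSO controls.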

Assay [19] is described as follows: CEETOX_H295R_PROG: CeeTox H295R High-throughput Steroidogenesis Assay for Progesterone (PROG) (AID 2283442). To be noted: actives raise or lower the signal. In outline: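 Steps: seed H295R cells and let them adhere overnight; prime 48 h with 10 uM forskolin; dose with compound in DMSO at 0.1% final for 48 h; extract medium steroids with MTBE; measure progesterone by LC-MS/MS. MTT viability was run in the same wells.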

The nature of assay [20]: CEETOX_H295R_ESTRADIOL: CeeTox H295R High-throughput Steroidogenesis Assay for Estradiol (AID 2283440).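 Note: estradiol secreted into medium quantified by LC-MS/MS after dansyl derivatisation.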 To be noted: actives raise or lower the signal. In outline:
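Estradiol secreted into the medium was measured by tandem mass spectrometry after liquid-liquid extraction and dansylation. Human H295R cells had been forskolin-primed (10 uM, 48 h) before a 48 h chemical exposure with 0.1% DMSO.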

Fatty acid synthase (Homo sapiens), sequence (P49327 whole entry, looked up): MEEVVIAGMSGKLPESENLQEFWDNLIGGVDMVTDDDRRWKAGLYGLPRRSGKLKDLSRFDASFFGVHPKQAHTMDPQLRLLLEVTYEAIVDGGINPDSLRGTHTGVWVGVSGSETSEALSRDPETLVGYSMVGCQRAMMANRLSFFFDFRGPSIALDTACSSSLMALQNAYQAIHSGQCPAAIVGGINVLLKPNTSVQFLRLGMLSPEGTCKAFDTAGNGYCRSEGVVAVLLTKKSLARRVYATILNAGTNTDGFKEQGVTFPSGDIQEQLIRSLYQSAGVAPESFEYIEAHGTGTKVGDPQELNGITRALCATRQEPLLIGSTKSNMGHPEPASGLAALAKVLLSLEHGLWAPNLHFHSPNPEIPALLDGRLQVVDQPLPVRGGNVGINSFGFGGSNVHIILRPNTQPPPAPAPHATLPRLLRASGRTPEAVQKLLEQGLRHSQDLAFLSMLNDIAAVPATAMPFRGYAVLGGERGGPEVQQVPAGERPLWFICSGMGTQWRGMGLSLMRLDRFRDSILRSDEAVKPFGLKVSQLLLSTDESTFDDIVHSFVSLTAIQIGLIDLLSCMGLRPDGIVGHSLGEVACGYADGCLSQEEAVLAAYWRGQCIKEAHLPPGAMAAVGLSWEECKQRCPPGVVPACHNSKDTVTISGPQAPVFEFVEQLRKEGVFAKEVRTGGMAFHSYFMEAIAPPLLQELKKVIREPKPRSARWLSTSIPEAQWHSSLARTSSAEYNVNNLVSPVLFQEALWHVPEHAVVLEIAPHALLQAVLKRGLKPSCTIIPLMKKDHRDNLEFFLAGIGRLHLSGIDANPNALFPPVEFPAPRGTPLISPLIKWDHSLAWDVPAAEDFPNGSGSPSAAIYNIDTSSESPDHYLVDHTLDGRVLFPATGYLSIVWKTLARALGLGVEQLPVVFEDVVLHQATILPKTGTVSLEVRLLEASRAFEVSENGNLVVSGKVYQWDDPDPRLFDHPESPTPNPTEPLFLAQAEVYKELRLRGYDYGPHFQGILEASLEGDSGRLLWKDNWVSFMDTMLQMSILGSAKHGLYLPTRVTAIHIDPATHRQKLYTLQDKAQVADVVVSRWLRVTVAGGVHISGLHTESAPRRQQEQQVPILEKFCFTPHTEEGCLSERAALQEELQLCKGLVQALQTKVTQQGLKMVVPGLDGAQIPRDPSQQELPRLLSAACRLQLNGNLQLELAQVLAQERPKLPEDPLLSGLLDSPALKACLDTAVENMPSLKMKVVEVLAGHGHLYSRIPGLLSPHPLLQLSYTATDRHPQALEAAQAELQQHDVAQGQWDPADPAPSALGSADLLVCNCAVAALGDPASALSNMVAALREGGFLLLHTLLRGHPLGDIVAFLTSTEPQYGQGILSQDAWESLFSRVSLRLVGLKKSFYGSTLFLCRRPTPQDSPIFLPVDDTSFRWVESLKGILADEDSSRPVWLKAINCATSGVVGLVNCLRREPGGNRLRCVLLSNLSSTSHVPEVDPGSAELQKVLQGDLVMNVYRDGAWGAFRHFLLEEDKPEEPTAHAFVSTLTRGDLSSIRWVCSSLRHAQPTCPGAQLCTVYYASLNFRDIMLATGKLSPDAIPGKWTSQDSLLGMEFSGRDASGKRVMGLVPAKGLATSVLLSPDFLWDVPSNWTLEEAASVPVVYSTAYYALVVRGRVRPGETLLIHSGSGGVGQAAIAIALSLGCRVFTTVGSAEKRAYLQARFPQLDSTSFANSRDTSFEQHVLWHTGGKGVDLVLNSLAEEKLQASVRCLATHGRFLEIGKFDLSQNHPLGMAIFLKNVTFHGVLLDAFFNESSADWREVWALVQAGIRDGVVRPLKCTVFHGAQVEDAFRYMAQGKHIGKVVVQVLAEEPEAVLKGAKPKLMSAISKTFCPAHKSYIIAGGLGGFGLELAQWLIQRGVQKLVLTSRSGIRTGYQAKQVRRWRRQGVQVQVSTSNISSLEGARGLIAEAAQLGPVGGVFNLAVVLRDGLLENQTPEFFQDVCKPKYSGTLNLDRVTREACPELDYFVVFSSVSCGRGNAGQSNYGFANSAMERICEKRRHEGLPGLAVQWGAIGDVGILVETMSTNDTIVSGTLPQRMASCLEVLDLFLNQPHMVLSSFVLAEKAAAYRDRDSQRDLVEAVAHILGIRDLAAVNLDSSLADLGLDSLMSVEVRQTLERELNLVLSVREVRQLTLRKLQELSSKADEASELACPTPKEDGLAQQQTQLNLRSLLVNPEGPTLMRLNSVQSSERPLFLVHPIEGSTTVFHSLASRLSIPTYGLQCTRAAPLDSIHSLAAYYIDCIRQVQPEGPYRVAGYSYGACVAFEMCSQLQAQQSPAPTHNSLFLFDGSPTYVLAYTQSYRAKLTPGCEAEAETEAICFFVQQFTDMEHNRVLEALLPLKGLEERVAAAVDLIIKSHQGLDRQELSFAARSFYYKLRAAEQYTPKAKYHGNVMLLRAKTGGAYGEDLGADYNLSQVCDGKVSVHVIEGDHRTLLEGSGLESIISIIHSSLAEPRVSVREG
Retinoic acid receptor RXR-alpha (Homo sapiens), sequence (P19793 whole entry, looked up, the tested form may be a part): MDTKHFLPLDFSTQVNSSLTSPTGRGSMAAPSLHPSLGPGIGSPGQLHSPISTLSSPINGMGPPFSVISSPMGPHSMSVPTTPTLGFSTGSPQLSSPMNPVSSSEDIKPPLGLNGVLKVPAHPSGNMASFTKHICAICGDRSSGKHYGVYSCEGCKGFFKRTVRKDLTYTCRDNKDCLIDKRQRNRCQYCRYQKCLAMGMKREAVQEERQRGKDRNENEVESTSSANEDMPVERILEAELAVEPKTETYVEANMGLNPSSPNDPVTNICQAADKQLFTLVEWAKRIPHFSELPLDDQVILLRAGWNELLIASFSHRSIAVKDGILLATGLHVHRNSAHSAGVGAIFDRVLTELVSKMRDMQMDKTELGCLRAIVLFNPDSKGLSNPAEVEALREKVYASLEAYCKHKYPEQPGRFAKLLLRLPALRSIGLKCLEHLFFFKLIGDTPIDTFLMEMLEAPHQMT
Peroxisome proliferator-activated receptor gamma (Homo sapiens), sequence (P37231 whole entry, looked up, the tested form may be a part): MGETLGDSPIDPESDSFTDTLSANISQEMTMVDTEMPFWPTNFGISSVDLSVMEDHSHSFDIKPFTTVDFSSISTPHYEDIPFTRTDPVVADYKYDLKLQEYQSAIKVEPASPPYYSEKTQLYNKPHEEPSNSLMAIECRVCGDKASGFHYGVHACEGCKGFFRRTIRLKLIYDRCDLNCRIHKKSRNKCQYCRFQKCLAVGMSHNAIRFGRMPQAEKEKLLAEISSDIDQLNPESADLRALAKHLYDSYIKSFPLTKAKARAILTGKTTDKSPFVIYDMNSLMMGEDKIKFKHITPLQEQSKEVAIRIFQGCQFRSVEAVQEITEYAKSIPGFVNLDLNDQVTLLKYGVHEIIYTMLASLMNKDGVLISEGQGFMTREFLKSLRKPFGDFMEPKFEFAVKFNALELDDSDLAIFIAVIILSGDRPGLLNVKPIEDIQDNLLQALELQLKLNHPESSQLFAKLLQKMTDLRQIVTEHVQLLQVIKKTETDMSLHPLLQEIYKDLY

For the compound `Cc1ccccc1N`, the call in assay [1], in assay [2], in assay [3], in assay [4], in assay [5] and in assay [6] was inactive. The result in assay [7], in assay [8], in [9] and in assay [10] was inactive.

As to `CC12CC1(C)C(=O)N(c1cc(Cl)cc(Cl)c1)C2=O` (centres undefined), the outcome in assay [1], in assay [11], in [12], in assay [13], in assay [14] and in [17] was inactive. Further, the result in assay [18], in assay [19], in assay [2], in assay [4], in assay [5] and in [6] was inactive. Moreover, the compound was classed as inactive in [7], in [8], in assay [9] and in assay [10]. Further, the AC50 (usually the midpoint of the concentration-response curve, whichever way the signal moves) in [15] was 30.9 µM (active); in assay [16] it was 14.1 µM (active); in assay [3] it was 5.61 µM (active).

On to `O=C(O)C(F)(F)C(F)(F)C(F)(F)C(F)(F)C(F)(F)C(F)(F)F`, for which the outcome in [1], in [11], in assay [12], in [2], in assay [3] and in assay [4] was inactive. Besides, the call in [5], in assay [6], in assay [7], in assay [8], in [9] and in assay [10] was inactive.

For `Clc1nc(Cl)nc(Cl)n1`, the compound was classed as inactive in assay [1] and in assay [12].

Take `Fc1ccc(C2(Cn3cncn3)OC2c2ccccc2Cl)cc1` (centres undefined): the outcome in [1], in assay [11], in [12], in assay [16] and in assay [19] was inactive. Moreover, the AC50 was 7.55 µM (active) in assay [13]; 0.645 µM (active) in assay [14]; 3.04 µM (active) in assay [17]; 2.08 µM (active) in [18]; 1.5 µM (active) in [20].

As to `O=C1C(Cl)=C(Cl)C(=O)c2ccccc21`, the half-maximal activity concentration (AC50) in assay [11] and in assay [12] was 11.8 µM (active) throughout.

For the compound `CN(C)N=O`, the result in assay [1], in assay [11], in assay [12], in [2], in assay [3] and in assay [4] was inactive. Further, the call in assay [5], in assay [6], in [7], in [8], in assay [9] and in assay [10] was inactive.

As to `CC(C)(C)c1cc(O)ccc1O`, the outcome in assay [1], in assay [11], in assay [12], in assay [2], in [3] and in assay [4] was inactive. The outcome in [5], in assay [6], in assay [7], in [8], in assay [9] and in [10] was inactive.
